Inconclusive results are not listed. Calls of active or inactive are those of the source. Calls follow the shape of the dose curve; as a rule, active = well fitted curve in the direction sought with a large enough effect; inconclusive = small, poorly fitted or top-dose-only effect, or another doubt; inactive = no such curve, though single readings can be large; an effect the other way counts as inactive or inconclusive.
Tests used:
[1] = target: Cytochrome P450 3A4 (Homo sapiens) (UniProt P08684); experiment: qHTS for inhibitors of CYP3A4 against the NCATS DSHEA and TCM libraries (AID 1919971);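 also: inhibition lowers luminescence from luciferin made by CYP3A4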
Cytochrome P450 3A4 (Homo sapiens), sequence (P08684 whole entry, looked up): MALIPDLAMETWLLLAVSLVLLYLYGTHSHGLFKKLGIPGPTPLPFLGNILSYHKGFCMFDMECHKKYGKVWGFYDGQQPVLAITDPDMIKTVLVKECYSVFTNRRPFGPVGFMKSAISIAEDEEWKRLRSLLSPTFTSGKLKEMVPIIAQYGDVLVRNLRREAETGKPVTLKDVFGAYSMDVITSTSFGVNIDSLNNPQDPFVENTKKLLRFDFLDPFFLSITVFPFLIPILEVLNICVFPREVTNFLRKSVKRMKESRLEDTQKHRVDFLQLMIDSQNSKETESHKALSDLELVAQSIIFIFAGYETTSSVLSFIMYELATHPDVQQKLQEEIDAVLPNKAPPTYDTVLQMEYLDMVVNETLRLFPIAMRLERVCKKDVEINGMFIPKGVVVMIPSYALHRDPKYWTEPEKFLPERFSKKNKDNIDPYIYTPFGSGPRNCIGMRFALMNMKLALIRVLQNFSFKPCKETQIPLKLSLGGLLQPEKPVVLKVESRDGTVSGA
In short: (§1)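 Substances were tested against enzyme with a pro-luciferin substrate; minus-enzyme wells served as background. After NADPH-initiated oxidation (30-45 min, RT), light was generated with P450-Glo reagent.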

[2] = target: Cytochrome P450 2D6 (Homo sapiens) (UniProt P10635); experiment: qHTS for inhibitors of CYP2D6 against the NCATS DSHEA and TCM libraries (AID 1919972)
Cytochrome P450 2D6 (Homo sapiens), sequence (P10635 whole entry, looked up): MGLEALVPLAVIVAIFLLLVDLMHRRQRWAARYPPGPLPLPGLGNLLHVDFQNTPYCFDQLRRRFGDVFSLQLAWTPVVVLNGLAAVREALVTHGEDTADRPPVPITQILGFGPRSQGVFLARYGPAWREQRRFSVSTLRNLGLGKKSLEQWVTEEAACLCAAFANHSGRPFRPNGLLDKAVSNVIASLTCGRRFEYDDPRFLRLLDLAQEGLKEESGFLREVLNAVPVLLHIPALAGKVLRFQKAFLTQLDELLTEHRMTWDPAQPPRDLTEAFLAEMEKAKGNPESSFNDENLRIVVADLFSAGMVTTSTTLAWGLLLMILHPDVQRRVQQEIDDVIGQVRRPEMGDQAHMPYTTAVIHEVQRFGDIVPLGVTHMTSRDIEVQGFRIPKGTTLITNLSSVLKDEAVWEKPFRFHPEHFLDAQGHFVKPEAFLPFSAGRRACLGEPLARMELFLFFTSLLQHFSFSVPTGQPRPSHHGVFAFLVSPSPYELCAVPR
In short: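 qHTS, concentration–response format with most substances from 19.5 nM. CYP2D6 + pro-luciferin substrate, 15 min with compound, then 1x NADPH regen, 30–45 min RT dark. Glo detection 30 min, luminescence. Quinidine control.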

[3] = target: Cytochrome P450 2C9 (Homo sapiens) (UniProt P11712); experiment: qHTS for inhibitors of CYP2C9 against the NCATS DSHEA and TCM libraries (AID 1919973);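 also: luminogenic pro-luciferin CYP2C9 substrate turned into luciferin with NADPH regeneration; series mostly up to about 34 µM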
Cytochrome P450 2C9 (Homo sapiens), sequence (P11712 whole entry, looked up): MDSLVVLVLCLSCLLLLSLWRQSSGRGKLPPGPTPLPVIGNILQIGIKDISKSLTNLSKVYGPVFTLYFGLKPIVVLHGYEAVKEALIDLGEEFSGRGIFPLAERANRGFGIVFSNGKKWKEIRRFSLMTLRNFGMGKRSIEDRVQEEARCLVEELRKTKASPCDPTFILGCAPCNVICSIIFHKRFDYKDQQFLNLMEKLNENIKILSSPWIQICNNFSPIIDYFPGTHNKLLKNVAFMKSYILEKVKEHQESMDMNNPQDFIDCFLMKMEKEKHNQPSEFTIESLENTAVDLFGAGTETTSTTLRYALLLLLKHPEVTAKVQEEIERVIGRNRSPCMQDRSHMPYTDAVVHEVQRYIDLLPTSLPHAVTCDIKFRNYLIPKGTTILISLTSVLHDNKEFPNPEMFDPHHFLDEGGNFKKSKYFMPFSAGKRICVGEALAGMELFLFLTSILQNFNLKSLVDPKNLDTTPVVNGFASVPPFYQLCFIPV
In short: as §1

[4] = KB-3-1 P-gp reporter qHTS against the NCATS DSHEA and TCM libraries (AID 1919975)
In short: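 72 h exposure of KB-3-1 cells (DMEM, 10% FBS) to DSHEA/TCM samples, concentration-response; cell viability measured as CellTiter-Glo luminescence after 30 min at room temperature.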

[5] = target: Cytochrome P450 1A2 (Homo sapiens) (UniProt P05177); experiment: qHTS for inhibitors of CYPIA2 against the NCATS DSHEA and TCM libraries (AID 1919976); also: series mostly up to about 37 µM
Cytochrome P450 1A2 (Homo sapiens), sequence (P05177 whole entry, looked up): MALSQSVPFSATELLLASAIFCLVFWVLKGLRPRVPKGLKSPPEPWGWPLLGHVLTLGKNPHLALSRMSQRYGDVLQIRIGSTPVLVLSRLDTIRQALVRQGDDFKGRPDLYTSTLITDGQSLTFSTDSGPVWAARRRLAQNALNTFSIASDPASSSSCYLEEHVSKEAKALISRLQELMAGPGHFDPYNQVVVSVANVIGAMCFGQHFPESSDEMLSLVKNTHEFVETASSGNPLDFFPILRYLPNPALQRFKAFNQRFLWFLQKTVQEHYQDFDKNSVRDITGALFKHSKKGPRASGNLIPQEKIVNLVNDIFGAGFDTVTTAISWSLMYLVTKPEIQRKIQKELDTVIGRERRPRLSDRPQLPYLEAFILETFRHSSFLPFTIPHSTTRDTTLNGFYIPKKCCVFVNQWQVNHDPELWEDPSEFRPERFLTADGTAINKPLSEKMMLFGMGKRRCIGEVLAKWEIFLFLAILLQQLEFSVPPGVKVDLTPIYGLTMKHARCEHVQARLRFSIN
In short: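 Luminescence read-out: pro-luciferin converted to D-luciferin by CYP1A2, detected with P450-Glo reagent after 30 min RT. Enzyme plus substrate got compounds for 15 min RT; NADPH regeneration solution (final 1x) started a 30-45 min reaction, light-protected.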

[6] = target: Cytochrome P450 2C19 (Homo sapiens) (UniProt P33261); experiment: qHTS for inhibitors of CYP2C19 against the NCATS DSHEA and TCM libraries (AID 1919974);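 also: luminescence from luciferin released by CYP2C19 oxidation of a pro-luciferin substrate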
Cytochrome P450 2C19 (Homo sapiens), sequence (P33261 whole entry, looked up): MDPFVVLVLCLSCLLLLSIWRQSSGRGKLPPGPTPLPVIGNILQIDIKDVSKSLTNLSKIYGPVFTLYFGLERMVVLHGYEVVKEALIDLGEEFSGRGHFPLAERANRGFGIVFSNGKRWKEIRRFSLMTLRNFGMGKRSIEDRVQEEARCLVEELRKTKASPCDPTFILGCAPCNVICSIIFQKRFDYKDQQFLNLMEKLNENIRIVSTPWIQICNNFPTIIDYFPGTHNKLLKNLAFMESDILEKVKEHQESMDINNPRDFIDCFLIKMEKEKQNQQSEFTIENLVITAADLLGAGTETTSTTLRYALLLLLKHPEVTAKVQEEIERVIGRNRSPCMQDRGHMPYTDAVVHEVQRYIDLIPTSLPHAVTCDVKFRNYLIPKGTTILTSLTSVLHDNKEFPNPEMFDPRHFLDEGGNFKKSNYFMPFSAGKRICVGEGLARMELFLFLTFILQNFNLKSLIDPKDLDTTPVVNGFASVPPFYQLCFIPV
In short: as §1

[7] = target: Luciferin 4-monooxygenase (Photinus pyralis) (UniProt P08659); experiment: Primary firefly luciferase (FLuc) qHTS assay for identification of artifact compounds. (AID 1845220); details: outcome: dose series up to 54.1 µM unless noted; also: nearly all actives have a fitted effect of over 60% in size
In short: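 Compounds sat 15 min at room temperature with 10 uM luciferin and 10 uM ATP (pH 7.6 Tris acetate). Firefly luciferase (10 nM final) was then added, and luminescence was read 5 min later. Data normalized to no-enzyme and DMSO controls were Hill-fitted.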

[8] = Primary fluorescence-based thiol-reactive (MSTI) qHTS assay for identification of artifact compounds. (AID 1845221); also: nearly all actives have a fitted effect of over 65% in size; also: potency is read from the fitted curve at half-maximal effect
In short: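 MSTI probe at 4 uM final in 2% DMSO/PBS pH 7.4; compounds, 1 h at room temperature in dark. Fluorescence Ex/Em 525/598 nm, normalised to Acetyl-MSTI and MSTI, fitted to 4-parameter Hill.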

[9] = system: Nanoluciferase (engineered Oplophorus gracilirostris luciferase); experiment: Primary Nanoluciferase (NLuc) qHTS assay for identification of artifact compounds. (AID 1845222); also: series mostly up to about 54 µM
In short: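 Luminescence from secreted NLuc (filtered, 1:55-diluted S16 cell medium) read 5 min after Nano-Glo substrate; compounds preincubated 15 min, RT. Hill fits of inhibition normalized to DMSO and no-enzyme.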

[10] = Primary redox qHTS assay for identification of artifact compounds. (AID 1845223)
In short: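 Redox-cycling detection via DTT (250 uM final) oxidation coupled to Amplex Red (25 uM)/HRP (250 mU/mL) in HBSS. 15 min preincubation plus 30 min after DTT, room temperature. Ex/Em 525/598 nm; 4-parameter Hill fit against DMSO and 10 uM DA3003.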

Measured: Potency

O=C1O[C@H]([C@@H](O)CO)C(O)=C1O
inactive: [1] | [2] | [3] | [4] | [5]

O=C(O)c1ccccc1O
inactive: [1] | [2] | [3] | [6] | [4] | [5]

Nc1nc2c(ncn2CCC(CO)CO)c(=O)[nH]1
inactive: [7] | [8] | [9] | [10]

CC/C=C(\C(=O)N[C@@H]1C(=O)N2C(C(=O)OCOC(=O)C(C)(C)C)=C(COC(N)=O)CS[C@H]12)c1csc(N)n1
inactive: [7] | [8] | [9] | [10]

CNC(=O)Oc1ccc2c(c1)[C@]1(C)CCN(C)[C@@H]1N2C
inactive: [7] | [9]

NC(N)=NCCC[C@H](N)C(=O)O
inactive: [1] | [2] | [3] | [4]

CC(=O)NC(Cc1ccccc1)C(=O)O (centres undefined)
active: [8] 11.2 µM
inactive: [7] inactive [at 86.2 µM] | [9] | [10]

CCOC(=O)[C@H](CCc1ccccc1)N[C@@H](C)C(=O)N1C(=O)N(C)C[C@H]1C(=O)O
inactive: [7] | [8] | [9] | [10]

CS(=O)(=O)c1ccc([C@@H](O)[C@@H](CF)NC(=O)C(Cl)Cl)cc1
inactive: [7] | [8] | [9] | [10]

Cc1cccc(Nc2cc(Cl)nc(SCC(=O)O)n2)c1C
inactive: [7] | [8] | [10]

CC(C)(C)C(=O)C(Oc1ccc(Cl)cc1)n1ccnc1 (centres undefined)
inactive: [7] | [8] | [9] | [10]

— PubChem BioAssay (NCATS)
